Compound activity deposited in PubChem by several laboratories.
An excerpt weighted towards active compounds, which were near 3.7% of everything screened.
PfHsp90 yeast 2: growth inhibition of PfHsp90-expressing yeast, primary screen, antimalarial PfHsp90 inhibitor project, S. cerevisiae, BacTiter-Glo luminescence, single point, set 2; BacTiter-Glo ATP, 48 h; yeast lacking PDR1 and PDR3 efflux regulators; inhibition, % at 9.4 µM; 310,000 compounds, 0.32% hits; AID 504621, 2011;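 active = every replicate shows inhibition above about 80%, whatever the replicate mean, limit read from the data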;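 note: 0% = DMSO neutral controls and 100% = 20 µM radicicol positive controls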
V-ATPase pHluor: regulators of yeast V-ATPase proton pumping, primary screen, pHLuorin cytosolic pH fluorescence. S. cerevisiae. response, % at 10 µM. 350,000 compounds, 0.37% hits; in the data active = response mostly above about 7.3%, no sharp cut-off; inactive = mostly below about 5.4%; note: actives read high
TIM10 inh: growth inhibitors of isogenic TIM10 control yeast, primary screen, counter-screen for tim10-1 yeast inhibitor project, luminescence, uHTS | 330,000 compounds, 1.4% hits | inhibition, % at 10 µM | S. cerevisiae TIM10 strain growth, BacTiter-Glo luminescence, 24 h | AID 463195, 2010;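 active = inhibition of 40% or more at the single tested concentration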;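 note: wild-type TIM10 isogenic control strain grown at permissive 25 °C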
tim10-1 inh: growth inhibitors of tim10-1 mutant yeast, primary screen, luminescence, uHTS. AID 463190, 2010. 330,000 compounds, 2.2% hits. inhibition, % at 20 µM. S. cerevisiae tim10-1 ts strain growth, BacTiter-Glo, 24 h;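 active = inhibition of at least 40%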;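 note: mutant grown at 25 °C; 0% = DMSO wells with yeast and 100% = wells holding no yeast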
tim23-1 inh: growth inhibitors of tim23-1 mutant yeast, primary screen, luminescence, uHTS. inhibition, % at 20 µM. S. cerevisiae tim23-1 growth, BacTiter-Glo luminescence, 24 h. 330,000 compounds, 1.3% hits;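 active = growth inhibition of the mutant yeast at or above 50%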;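 note: temperature-sensitive mutant grown at 25 °C; plate controls were DMSO-treated mutant yeast for no effect and medium wells lacking yeast for full effect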
Starred values were filed as active, the others as inactive; · = not tested or not shown.

SMILES	PfHsp90 yeast 2	V-ATPase pHluor	TIM10 inh	tim10-1 inh	tim23-1 inh
Cc1nc2nc(CCNS(=O)(=O)c3ccc(Cl)cc3)cn2nc1C	10	13*	11	21	13
CC(N=C1NS(=O)(=O)c2ccccc21)C(=O)OCC(=O)N(C)C1CCS(=O)(=O)C1 (stereo unspecified)	7	7	9	2	18
CCCCCCCC[n+]1cccc(C(=O)N(CC)CC)c1	-10	0	-3	-4	19
O=C(Nc1nc(-c2ccccn2)cs1)c1ccc(-c2ccccc2F)o1	96*	-3	21	39	23
O=C(N/N=C/c1cc2c3c(c1O)CCCN3CCC2)c1ccccc1O	107*	·	·	·	·
Cc1nc2sc3c(c2c(=O)o1)CCCC3	-22	0	6	6	14
CCOC(=O)c1ccc2ncc(C(=O)OCC)c(NCCN3CCOCC3)c2c1	-12	-3	1	-2	23
CCCC(=O)NC1=C(Cl)C(=O)c2ccccc2C1=O	146*	-6	·	·	·
Cc1ccc(S(=O)(=O)N2CCOCC2)cc1C(=O)Nc1ccc(C(N)=O)cc1	6	16*	-9	-11	0
O=c1cc(N=Nc2ccc(Cl)cc2)[nH]c(=O)[nH]1	30	13*	·	·	·
C#C[C@]1(O)CC[C@H]2[C@@H]3CCC4=CC(=O)CC[C@@H]4[C@H]3CC[C@@]21C	-4	25*	1	18	34
Oc1cc(-c2ccc(N3CCCCC3)nc2)cc2cccnc12	111*	-78	0	1	34
CC(=O)N(C)c1ccc(OCC(O)Cn2c3ccc(Cl)cc3c3cc(Cl)ccc32)cc1 (stereo unspecified)	98*	1	39	39	24
COc1ccc(N2CCN(C(=O)c3cc(-c4cc(OC)ccc4OC)nc4ccccc34)CC2)cc1	-17	5	14	32	21
O=C(NCC1CCCO1)c1cccc(Oc2ccc([N+](=O)[O-])cc2)c1 (stereo unspecified)	-16	3	-1	-1	8
CCCCOC(=O)c1ccc(NC(C)=O)cc1	39	0	3	1	1
Cc1ccc(C2CC(=O)Oc3cc(C)c(Br)c(C)c32)cc1 (stereo unspecified)	-14	-4	16	19	40
COc1cc(C(=O)NCCCN2CCCC2=O)cc(Br)c1OCc1ccccc1	23	1	-1	12	23
CCC(C)c1ccc(NC(=O)CN(C)CC(=O)Nc2cccc(OC)c2)cc1 (stereo unspecified)	-1	-1	8	-3	20
Cc1ccc(NC(=O)c2cccnc2C(=O)O)nc1	-23	1	6	-11	16
CC1=CC(C)(C)N(C(=O)CCl)c2cc(C)ccc21	-5	1	9	8	9
COc1cc(C=NO)nc(-c2ccccn2)c1	98*	2	·	·	·
COc1ccc(NC(=O)C2=CC(c3cccs3)=NS(=O)(=O)N2C)cc1	5	2	1	6	18
O=C(Nc1ccc(F)cc1)C1=CC(=O)N2CCN=C2S1	·	·	23	2	12
Cc1cc(NC(=O)COC(=O)C2CC(=O)N(c3ccc(Cl)cc3)C2)no1 (stereo unspecified)	8	16*	3	7	13
SMILES	PfHsp90 yeast 2	V-ATPase pHluor	TIM10 inh	tim10-1 inh	tim23-1 inh
CCOc1ccc(OCCC(=O)OCC(=O)N2CCN(S(=O)(=O)c3ccc(C)cc3C)CC2)cc1	-5	-2	·	·	·
CCN(CC)S(=O)(=O)c1cc(OCC(N)=O)c(C)cc1Cl	45	14*	4	13	-2
COc1ccc(CNC(=O)CN2CCC(NC(=O)c3ccc(OC)cc3)CC2)cc1	-14	·	-27	-17	-29
CCOC(=O)c1c(NC(=O)C2C3CCC(O3)C2C(=O)O)sc(C)c1-c1ccc(C)cc1 (stereo unspecified)	14	2	10	17	12
O=C(CN1CCN(c2ccc(Cl)cc2)CC1)Nc1cccc(F)c1	-6	0	22	32	38
CN(C)CCCNC1=CC(=O)OC12CCCCC2	-12	2	-3	1	-10
